Structures are written as SMILES. The panel holds about 83,000 compounds, 20% with a hit somewhere; the sample as a whole holds those more often.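 The endpoint reported here, percent growth, reads 100 for growth as untreated, 0 for no net growth and -100 for all cells dead.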 Unmarked numbers belong to inactive results. Activity calls are given as the source filed them. Rule for the calls: active = growth percent below 10; inactive = the rest.

This assay has as its system NCI-H23 lung. Put plainly: NCI-60 one-dose screen, 48 h (100 = growth as untreated, 0 = no growth, -100 = all killed). The conditions noted are these: 10 µM unless noted.
For the molecule `COC(=O)C[C@](O)(CCCC(C)(C)O)C(=O)O[C@H]1C(OC)=C[C@@]23CCCN2CCc2cc4c(cc2[C@@H]13)OCO4`, the growth is -53.9% (active). Under `COc1cc(/C=C2\C(=N)N=C(SCc3nc4ccccc4[nH]3)NC2=O)ccc1O` stands 96.8%; under `N/C(=N\N=C\c1ccc([N+](=O)[O-])cc1)c1c(N)nc(=S)[nH]c1-c1ccc(Cl)cc1Cl`, 90.2%; under `CC1(c2cc3cc(Cl)ccc3oc2=O)NC(=O)c2c(/C=C/C(=O)OC3CC4CCC3(C)C4(C)C)cccc2N1` (stereo not drawn), 63.4%. Then `O=C(N=Nc1c(O)[nH]c2ccc(Cl)cc12)c1ccc2nc(-c3ccccc3)[nH]c2c1`, with 29.9%. With `O=C(O)c1cccc(-c2ccc(/C=N/NC(=O)c3[nH]c4ccc(Br)cc4c3-c3ccccc3)o2)c1`, the growth is 86.5%. Under `CC1(C)CC[C@]2(C(=O)Nc3ccccc3)CC[C@]3(C)C(=CCC4[C@@]5(C)C[C@@H](O)[C@H](O)[C@@](C)(CO)C5CC[C@]43C)C2C1` (stereo partly drawn) stands 75.9%; under `O=c1[nH]c2ccccc2cc1CSc1cccc(Nc2nccc(-c3ccc4ccccc4c3)n2)c1`, 91.6%; under `Clc1cccc(N/N=C/c2c[nH]c3ccc(Br)cc23)n1`, 39.8%. Under `CSc1ccc(NC(=O)c2ccc3nnn(/C(C#N)=C/c4ccccn4)c3c2)cc1` stands -95.9% (active); under `Cc1c(C(=O)NNC(=O)c2ccc(Cl)cc2)nnn1-c1ccc(Cl)cc1`, 106%. Regarding `CN(C)c1nc(NCCNS(=O)(=O)c2ccc(C(=O)/C=C/c3ccc(F)cc3)cc2)nc(Nc2ccc(F)cc2)n1`, the growth was -84% (active).

As for `CNC(=O)c1cc(Oc2ccc3nc(NC(=O)Nc4cccc(OC(F)(F)F)c4)sc3c2)ccn1`, the growth was 6.71% (active). `CC(C)(C)OC(=O)/C=C/c1cccc2c1C(=O)NC(C)(c1cc3cc(Cl)ccc3oc1=O)N2` (stereo not drawn): the growth was 53%. Under `Cc1ccc(C2CC(c3ccc(S(=O)(=O)NCCNc4nc(Nc5ccc(F)cc5)nc(N(C)C)n4)cc3)=Nc3c(N)nc(N)nc3N2)cc1` (stereo not drawn) stands 65.3%; under `CC1=C(C(=O)OC(C)C)C(c2cccc(O)c2)NC(=S)N1` (stereo not drawn), 106%; under `C[C@H](Nc1nc(NCCc2ccccc2)nc2ccccc12)c1ccccc1`, -85.2% (active). Regarding `COc1ccc(-c2c(Nn3cnnn3)no[n+]2[O-])cc1`, the growth is 58.9%. Then `Cn1cc(NC(=O)c2cc(NC(=O)c3ccc(C#Cc4ccccc4)cc3)cn2C)cc1C(=O)NCCCN1CCOCC1`, with 58.9%. With `COc1cc(NC(=O)c2cccc(C3CCc4c(cc(OC)c(OC)c4OC)O3)c2)cc(OC)c1OC` (stereo not drawn), the growth is 36.9%. Regarding `COc1ccc(-c2nnc3ccc(N/N=C/c4ccc(C)cc4)nn23)cc1`, the growth was 50.7%. Take `Cc1ccc(-n2c(-c3cc4ccccc4nc3Cl)noc2=O)cc1`: the growth was 87.7%.

Turning to `CC(=O)Oc1ccccc1C(=O)[Se]CC(=O)Nc1cccc(C(F)(F)F)c1`, the growth is -50.9% (active). With `N#Cc1c(-c2ccccc2Cl)cc(-c2ccc3ccccc3c2)[nH]c1=O`, the growth is 38.8%.

`CCCCNC(=S)Nc1ccc(OCc2nc3ccccc3[nH]2)cc1`: the growth is 70%.

On to `COc1ccc(-c2nc3cc(C)ccc3n2CC(=O)N=Nc2c(O)[nH]c3ccccc23)cc1`, for which the growth was -10.8% (active). Then `COc1ccc(-c2nc3ccc(C(=O)NN4C(=O)c5ccc([N+](=O)[O-])cc5C4=O)cc3[nH]2)cc1`, with 98%.

On to `O=c1oc2ccccc2cc1-c1csc(N=Nc2c(O)[nH]c3ccc(Cl)cc23)n1`, for which the growth is 98.7%.

In the case of `CN(C)c1ccnc(CNCCSC2(c3ccccc3)c3ccccc3C=Cc3ccccc32)c1`, the growth is -30.6% (active). For the molecule `COc1cc2c(c(OC)c1OC)C(=O)CC(c1cccc(NC(=O)c3cc(NC(=O)[C@@H](N)CO)ccc3C)c1)O2` (stereo partly drawn), the growth was 112%. Then `COc1ccc(C(=O)/C=C/c2c(F)cccc2Cl)cc1S(N)(=O)=O`, with -16% (active); and `O=C(Nc1cccc(-n2cnc3cc(-c4ccc(O)cc4)ccc32)c1)C1CC1`, with 40.1%; and `COc1ccc(C2(SCCNCc3cc(N(C)C)ccn3)c3ccccc3C=Cc3ccccc32)cc1`, with 13.5%. Under `N/C(=N\c1nc2ccccc2s1)NC(=O)Nc1ccccc1Br` stands -24.4% (active); under `COc1ccc(C2=NN(c3ccccc3)C(c3ccc(OC)c(OCc4ccccc4)c3)C2)cc1OC` (stereo not drawn), 99.8%. Regarding `CC1=C(C(=O)c2ccccc2)C(c2ccc(-n3cncn3)cc2)n2c(nc3ccccc32)N1` (stereo not drawn), the growth was 87.9%. Take `CN(C)CCCNC(=O)c1cc(NC(=O)c2cc(NC(=O)c3ccc(C#Cc4ccccc4)cc3)cn2C)cn1C`: the growth was -42.7% (active). Then `COc1cccc(/C=C/c2nc3ccccc3c(=O)n2CC(=O)Nc2ccc(Cl)cc2)c1`, with 82.7%.

The values are drawn from PubChem BioAssay (NCI).
